Compound activity: PubChem, The Scripps Research Institute Molecular Screening Center
sPLA2-III inh: Blocks human group III sPLA2 activity. inhibition, % at 12.2 µM. Q9NZ20. AID 743126. QFRET BODIPY PC-A2 liposome hydrolysis, fluorescence. 370,000 tested, 0.56% active;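 active = inhibition above mean plus 3 SD of compounds lying within the high and low control bounds, cut at about 19% in these data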
PLCb3 inh: blocks human PLC-beta3 enzyme activity. inhibition, % at 12.2 µM. 370,000 tested, 0.18% active. Purified PLC-beta3, fluorogenic substrate, fluorescence. Q01970. AID 720704; in the data active = inhibition above about 11%
DAGLB inhibitor: diacylglycerol lipase beta (human) inhibition | HEK293T DAGLB membrane lysate, EnzChek fluorogenic substrate | inhibition, % at 5.17 µM | 340,000 tested, 0.059% active | Q8NCG7; in the data active = inhibition above about 34%
PLCg1 inh: inhibitors of human phospholipase C gamma1. inhibition, % at 12.2 µM. AID 720700. P19174. purified PLC-gamma1, fluorogenic substrate, fluorescence. 370,000 tested, 0.84% active; in the data active = inhibition above about 9.5%
Numbers stand for hits; i = inactive; nt = no result shown. An excerpt weighted towards active compounds, which were near 1.5% of everything screened.

SMILES | sPLA2-III inh | PLCb3 inh | DAGLB inhibitor | PLCg1 inh
CCOC(=O)Cn1nnc(-c2ccc([N+](=O)[O-])cc2)n1 | i | i | i | 9.6
C=CCN1C[C@@H](COCc2ccccc2)Oc2cccc(F)c2S1(=O)=O | i | i | nt | i
O=C(O)c1ccccc1C(=O)Nc1cc(C(F)(F)F)ccc1N1CCCC1 | i | i | i | 10
Cc1ccc(-n2c3nc(=O)[nH]c(=O)c-3cc3cc([N+](=O)[O-])ccc32)cc1 | 28 | i | i | i
CCOC(=O)c1oc2ccc(CNC(C)(C)C)c(Cl)c2c1C | i | i | i | 12
O=C(O)c1ccc2c(c1)C(=O)/C(=C/c1ccccc1)C2=O | i | i | i | i
CCC(CO)Nc1cccc2c1S(=O)(=O)N(Cc1cn(Cc3ccc(C(F)(F)F)cc3)nn1)Cc1ccccc1O2 (stereo not drawn) | i | i | nt | i
COC(=O)c1cc(-c2cnc(OC)nc2OC)c(=O)n2c1CCC2 | i | i | nt | i
O=C(NCCc1c[nH]c2ccccc12)[C@H](Cc1c[nH]c2ccccc12)NC1(C(=O)NC2CCCCC2)CCCCCCC1 | i | i | nt | i
CCNC(=S)NNC(=O)CSc1nnc(SCc2cccc3ccccc23)s1 | i | i | nt | i
Cc1[nH]n(-c2ccccc2)c(=O)c1C(c1cccc([N+](=O)[O-])c1)c1c(C)[nH]n(-c2ccccc2)c1=O | i | i | i | 13
CC(C)CC(=NNC(=O)c1ccncc1)c1cc(Cl)ccc1O | 21 | i | i | i
COc1ccccc1C(=O)NC(=S)/C=C1/N(C)c2ccccc2C1(C)C | 20 | i | i | i
Cc1cc(NC(c2ccc(Cl)cc2)c2ccc3cccnc3c2O)no1 (stereo not drawn) | 35 | i | i | i
CCCNC(=O)C(=O)Nc1ccc(N(C)C)cc1 | i | i | i | 11
CC(=O)c1c(-c2ccccc2)[nH]c2ccccc12 | i | i | i | i
C[C@@H]1CCC(=O)N(C[C@@H](C)CSc2ccccc2)CC1 | i | i | i | 11
O=C(O)c1cccc(CSc2ncn[nH]2)c1 | i | i | i | i
Cc1ccc(CN2CCCC(C(=O)N3CCCC3)C2)cc1 (stereo not drawn) | i | i | i | i
CC(C)Oc1ccc(C(CCN)C2CCCCC2)cc1 (stereo not drawn) | i | i | i | 12
COc1ccc(NS(=O)(=O)c2cccc(NC(=O)c3ccccn3)c2)cc1 | i | i | i | i
Cc1ccccc1Oc1cc(-n2ncc(Cl)c(Cl)c2=O)ncn1 | 21 | i | i | i
Cc1ccc(-c2nnn(CCC(=O)N3CCCCC3C)n2)cc1 (stereo not drawn) | i | i | i | 13
O=C(N=C1N=C2C=CC(Br)=CN2Cc2ccccc21)c1ccc([N+](=O)[O-])cc1[N+](=O)[O-] | i | 11 | i | 13
COC(=O)[C@]12C[C@H](CC(=O)NCC34CC5CC(CC(C5)C3)C4)C(=O)N(Cc3ccc4c(c3)OCO4)C1=C[C@H](C(C)C)O[C@@H]2C1CC1 | i | i | nt | i
SMILES | sPLA2-III inh | PLCb3 inh | DAGLB inhibitor | PLCg1 inh
O=C(COC(=O)CNC(=O)c1ccccc1F)NC12CC3CC(CC(C3)C1)C2 | i | i | i | 12
COc1ccc(-c2c(C(=O)c3ccccc3)[nH]c(N)c2C(=O)c2c[nH]c3ccccc23)cc1OC | i | i | nt | i
CCN(CC)C(=O)C1CCCN(Cc2ccccc2)C1 (stereo not drawn) | i | i | i | i
O=C(CN1C(=O)S/C(=C\c2ccc(Cl)cc2)C1=O)NNC(=O)c1ccccc1O | 44 | i | i | i
C=CCN=C1NC(c2ccccc2)C(C(=O)OC)=C(C)N1Cc1cccc(C(F)(F)F)c1 (stereo not drawn) | i | i | nt | i
Cc1ccc(NC(=S)NCCC(c2ccccc2)c2ccccc2)c(C)c1 | i | i | i | i
CC(Sc1nnc(-c2ccccc2)c(-c2ccccc2)n1)C(=O)NCC1CCCO1 (stereo not drawn) | i | i | i | 12
CNc1ccc(C(=O)OCC(=O)NC(=O)NC2CCCC2)cc1[N+](=O)[O-] | i | i | i | 13
COC(C/C=C\[C@H](O)[C@@H](C)OCc1ccccc1)OC | i | 12 | i | i
CCN1/C(=C/c2ccc3ccccc3[n+]2CC)C=Cc2ccccc21 | 33 | i | i | i
Cc1ccc(C(=O)N/N=C/c2c(O)ccc3ccccc23)cn1 | 30 | i | i | i
Brc1ccc(-c2nn3c(-c4ccccc4)nnc3s2)cc1 | i | i | nt | i
CC1=NN(c2ccccc2)C(=O)/C1=C\c1ccc(Oc2ccc([N+](=O)[O-])cc2[N+](=O)[O-])cc1 | i | i | i | 20
NC(=O)c1ccccc1NCC(=O)c1ccc(F)cc1 | 21 | i | i | i
COc1ccc(S(=O)(=O)NCC2CCC(C(=O)NCc3ccc(F)cc3)CC2)cc1 (stereo not drawn) | i | i | i | i
COc1ccc(S(=O)(=O)N2CCCCCC2)cc1NC(=O)CN1C(=O)CNC1=O | i | i | i | 11
Cc1ccccc1N(CC(=O)NC1CCCCC1)C(=O)c1csnn1 | i | i | i | i
O=C1CC2c3cc(-c4cc5ccccc5o4)ccc3CCN2C(=O)CN1Cc1ccccc1 (stereo not drawn) | i | i | nt | i
COC(=O)c1cc(-c2ccc(C(C)=O)cc2)c(=O)n2c1CCC2 | i | i | nt | i
COc1nc(Nc2nc3ccccc3c(=O)[nH]2)nc2ccc(C)cc12 | i | i | i | 14
O=C1Cc2ccccc2C(=O)N1 | i | i | nt | 11
COc1ccc(C2C(C(=O)N3CCN(c4ccccc4Cl)CC3)CC(=O)N2c2ccc(OC)cc2)cc1 (stereo not drawn) | i | i | nt | i
COC(=O)[C@]12C[C@H](CC(=O)NCc3ccc(C)o3)C(=O)N(Cc3ccc(Cl)cc3Cl)C1=C[C@H](C1CCCC1)O[C@@H]2C | i | i | nt | i
O=C(CN1C(=O)NC2(CCCCC2)C1=O)Nc1ccc2c(c1)OCCCO2 | i | i | i | 9.6
O=C(CN1CCN(c2ccc(F)cc2)CC1)Nc1ccccc1Br | i | i | i | 17
SMILES | sPLA2-III inh | PLCb3 inh | DAGLB inhibitor | PLCg1 inh
CCc1cc2c(SCC(=O)c3ccc(Cl)s3)ncnc2s1 | i | i | i | 10
CCCNC(=O)CSc1n[nH]c(=O)n1CCc1ccccc1 | i | i | i | i
CN(CCO)c1ccc2c(c1)Oc1ccccc1CN(Cc1cn(Cc3ccc(C(F)(F)F)cc3)nn1)S2(=O)=O | i | i | nt | i
CCCC1CCC2(CC1)CCC2OC(=S)Nc1ccccc1C(F)(F)F (stereo not drawn) | i | i | nt | i
O=C(NCCCl)c1ccc(OCc2ccccc2)cc1Cl | 22 | i | i | i
Nc1ccc2c(c1)C/C(=C/c1ccco1)C2=O | 22 | i | i | i
CC(=O)Nc1c(O)nc(SCC(=O)Nc2c(C)cccc2C)[nH]c1=O | i | 12 | i | 12
O=C(/C=C/c1ccc(Cl)cc1)NC(=S)Nc1ccc(C(=O)O)cc1 | i | i | i | 11
C=CCN1C(C(=O)OC)CN(Cc2cn(Cc3ccc(C)cc3)nn2)CCS1(=O)=O (stereo not drawn) | i | i | nt | i
CC(C)(NO)/C(=N/O)c1cccs1 | i | 12 | i | i
